Source: PubChem BioAssay AID1159580 (chemical genetic matrix, 2015)
The campaign covered roughly 5,500 compounds. About 2,000 (36%) were called active. Roughly 18% stayed inconclusive and do not appear here. No stated cut-off is given here; in the data, active means normalized growth mostly below about 0.91 (no sharp cut-off); inconclusive means no clear call, values can overlap the other calls; inactive means mostly above about 0.92. The list shows a part of the results.

Test: chemical genetic growth profiling, strain panel (AID 1159580);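 further: tested at 20 µM; growth read once vehicle control cultures reached saturation at 30 °C; 1 = growth at the plate median or of vehicle wells; lower values mean less growth of the strain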
Details: growth OD

Measured: normalized growth

Cn1c(=O)[nH]c(=O)c2[nH]cnc21
inactive: S. cerevisiae deletion strains, locus YJR075W, strain HOC1, active compounds read low 0.995 | S. cerevisiae deletion strains, locus YKL009W, strain mrt4, active compounds read low 0.998 | S. cerevisiae deletion strains, locus YKL068W, active compounds read low 0.97 | S. cerevisiae deletion strains, locus YKL085W, strain MDH1 (second series), active compounds read low 0.976 | S. cerevisiae deletion strains, locus YKL085W, strain MDH1, active compounds read low 0.976 | S. cerevisiae deletion strains, locus YKL160W, strain elf1, active compounds read low 1 | S. cerevisiae deletion strains, locus YKL190W, strain CNB1, active compounds read low 0.995 | S. cerevisiae deletion strains, locus YKR001C, strain vps1, active compounds read low 0.987 | S. cerevisiae deletion strains, locus YKR026C, strain gcn3, active compounds read low 0.984 | S. cerevisiae deletion strains, locus YKR091W, strain srl3, active compounds read low 0.992 | S. cerevisiae deletion strains, locus YLL001W, strain dnm1, active compounds read low 1.01 | S. cerevisiae deletion strains, locus YLL026W, active compounds read low 1 | S. cerevisiae deletion strains, locus YLL041C, strain sdh2, active compounds read low 1 | S. cerevisiae deletion strains, locus YLR027C, strain aat2, active compounds read low 0.974 | S. cerevisiae deletion strains, locus YLR039C, strain RIC1, active compounds read low 0.974 | S. cerevisiae deletion strains, locus YLR058C, strain SHM2, active compounds read low 0.988 | S. cerevisiae deletion strains, locus YLR102C, strain apc9, active compounds read low 0.972 | S. cerevisiae deletion strains, locus YLR113W, strain HOG1, active compounds read low 0.998 | S. cerevisiae deletion strains, locus YLR221C, strain rsa3, active compounds read low 1.01 | S. cerevisiae deletion strains, locus YLR258W, strain gsy2, active compounds read low 0.999 | S. cerevisiae deletion strains, locus YLR262C, strain YPT6 (second series), active compounds read low 0.976 | S. cerevisiae deletion strains, locus YLR262C, strain YPT6, active compounds read low 1.01 | S. cerevisiae deletion strains, locus YLR268W, strain sec22, active compounds read low 0.956 | S. cerevisiae deletion strains, locus YLR320W, strain mms22, active compounds read low 0.987 | S. cerevisiae deletion strains, locus YLR330W, strain CHS5, active compounds read low 0.991 | S. cerevisiae deletion strains, locus YLR342W, strain FKS1 (second series), active compounds read low 1.01 | S. cerevisiae deletion strains, locus YLR342W, strain FKS1, active compounds read low 1.01 | S. cerevisiae deletion strains, locus YLR357W, strain rsc2, active compounds read low 0.971 | S. cerevisiae deletion strains, locus YLR370C, strain arc18, active compounds read low 0.989 | S. cerevisiae deletion strains, locus YLR371W, strain rom2, active compounds read low 0.96 | S. cerevisiae deletion strains, locus YLR384C, strain iki3, active compounds read low 0.983 | S. cerevisiae deletion strains, locus YLR418C, strain cdc73, active compounds read low 0.983 | S. cerevisiae deletion strains, locus YML016C, strain PPZ1, active compounds read low 0.986 | S. cerevisiae deletion strains, locus YML032C, strain rad52, active compounds read low 0.974 | S. cerevisiae deletion strains, locus YML120C, strain ndi1, active compounds read low 0.999 | S. cerevisiae deletion strains, locus YML124C, strain tub3, active compounds read low 0.972 | S. cerevisiae deletion strains, locus YMR058W, strain fet3, active compounds read low 1.01 | S. cerevisiae deletion strains, locus YMR078C, strain ctf18, active compounds read low 0.954 | S. cerevisiae deletion strains, locus YMR125W, strain sto1, active compounds read low 1.01 | S. cerevisiae deletion strains, locus YMR129W, active compounds read low 0.99 | S. cerevisiae deletion strains, locus YMR205C, strain PFK2, active compounds read low 0.998 | S. cerevisiae deletion strains, locus YMR223W, strain ubp8, active compounds read low 0.987 | S. cerevisiae deletion strains, locus YMR231W, strain pep5, active compounds read low 0.992 | S. cerevisiae deletion strains, locus YMR263W, strain SAP30, active compounds read low 0.953 | S. cerevisiae deletion strains, locus YMR307W, strain GAS1, active compounds read low 0.948 | S. cerevisiae deletion strains, locus YNL067W, strain RPL9B, active compounds read low 0.996 | S. cerevisiae deletion strains, locus YNL071W, strain lat1, active compounds read low 0.98 | S. cerevisiae deletion strains, locus YNL128W, strain TEP1, active compounds read low 0.987 | S. cerevisiae deletion strains, locus YNL153C, strain GIM3, active compounds read low 0.993 | S. cerevisiae deletion strains, locus YNL183C, strain NPR1, active compounds read low 0.925 | S. cerevisiae deletion strains, locus YNL209W, strain ssb2, active compounds read low 0.983 | S. cerevisiae deletion strains, locus YNL233W, strain BNI4, active compounds read low 0.981 | S. cerevisiae deletion strains, locus YNL248C, strain rpa49, active compounds read low 0.985 | S. cerevisiae deletion strains, locus YNL250W, strain rad50, active compounds read low 0.956 | S. cerevisiae deletion strains, locus YNL271C, strain bni1, active compounds read low 0.963 | S. cerevisiae deletion strains, locus YNL298W, strain CLA4, active compounds read low 0.972 | S. cerevisiae deletion strains, locus YNL307C, strain MCK1, active compounds read low 0.975 | S. cerevisiae deletion strains, locus YNL322C, strain KRE1 (second series), active compounds read low 0.968 | S. cerevisiae deletion strains, locus YNL322C, strain KRE1, active compounds read low 0.997 | S. cerevisiae deletion strains, locus YNR049C, strain mso1, active compounds read low 1 | S. cerevisiae deletion strains, locus YNR052C, strain pop2, active compounds read low 0.97 | S. cerevisiae deletion strains, locus YOL006C, strain TOP1, active compounds read low 0.965 | S. cerevisiae deletion strains, locus YOL012C, strain htz1 1.01 | S. cerevisiae deletion strains, locus YOL147C, strain pex11, active compounds read low 0.981 | S. cerevisiae deletion strains, locus YOR001W, strain rrp6, active compounds read low 1.01 | S. cerevisiae deletion strains, locus YOR061W, strain CKA2, active compounds read low 0.986 | S. cerevisiae deletion strains, locus YOR069W, strain VPS5, active compounds read low 0.981 | S. cerevisiae deletion strains, locus YOR070C, strain gyp1, active compounds read low 0.998 | S. cerevisiae deletion strains, locus YOR080W, strain dia2, active compounds read low 0.986 | S. cerevisiae deletion strains, locus YOR083W, strain WHI5, active compounds read low 0.933 | S. cerevisiae deletion strains, locus YOR106W, strain vam3, active compounds read low 0.977 | S. cerevisiae deletion strains, locus YOR136W, strain idh2, active compounds read low 0.967 | S. cerevisiae deletion strains, locus YOR144C, strain elg1, active compounds read low 0.958 | S. cerevisiae deletion strains, locus YOR184W, strain ser1, active compounds read low 0.966 | S. cerevisiae deletion strains, locus YOR231W, strain MKK1, active compounds read low 0.978 | S. cerevisiae deletion strains, locus YOR265W, strain rbl2, active compounds read low 0.988 | S. cerevisiae deletion strains, locus YOR270C, strain vph1, active compounds read low 0.981 | S. cerevisiae deletion strains, locus YOR290C, strain snf2, active compounds read low 0.987 | S. cerevisiae deletion strains, locus YOR316C, strain cot1, active compounds read low 0.972 | S. cerevisiae deletion strains, locus YPL051W, strain arl3, active compounds read low 0.988 | S. cerevisiae deletion strains, locus YPL055C, strain LGE1, active compounds read low 1 | S. cerevisiae deletion strains, locus YPL078C, strain atp4, active compounds read low 0.988 | S. cerevisiae deletion strains, locus YPL106C, strain sse1, active compounds read low 0.958 | S. cerevisiae deletion strains, locus YPL240C, strain hsp82, active compounds read low 1.02 | S. cerevisiae deletion strains, locus YPL241C, strain CIN2, active compounds read low 0.993 | S. cerevisiae deletion strains, locus YPL256C, strain CLN2, active compounds read low 0.972 | S. cerevisiae deletion strains, locus YPR119W, strain clb2, active compounds read low 0.974 | S. cerevisiae deletion strains, locus YPR141C, strain kar3, active compounds read low 0.952 | S. cerevisiae deletion strains, locus YPR163C, strain tif3, active compounds read low 0.965 | S. cerevisiae deletion strains, locus YPR167C, strain met16, active compounds read low 0.965 | S. cerevisiae deletion strains, strain wtn01, active compounds read low 0.982 | S. cerevisiae strains, strain wild type, active compounds read low 0.993
